Test [1] in a line: qHTS to identify inhibitors of the type 1 interferon - major histocompatibility complex class I in skeletal muscle: primary screen against the NCATS LOPAC collection (AID 1347405).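 Also: lytic HiBiT luminescence reporting HLA-B protein level.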 Also: potency is read from the fitted curve at half-maximal effect. The conditions noted are these: iHSKM muscle cells, IFN-b-induced MHC-I HiBiT luminescence, 24 h; series mostly up to 45.9 µM. In short, it runs like this: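 IFN-beta-stimulated (4 ng/ml) HLA-B HiBiT knock-in myoblasts, compound-treated 24 hrs up to 46 uM final; signal via LgBiT complementation and furimazine luminescence.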

The nature of test [2]: qHTS for inhibitors of adenylyl cyclases using a fission yeast platform: a pilot screen against the NCATS LOPAC library (AID 1347410). The conditions noted are these: S. pombe CHP2027, fbp1-GFP fluorescence, 18 h, yeast expressing mammalian AC9 and human GNAS; series mostly up to 57.5 µM. In short, it runs like this: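 S. pombe CHP2027 (AC9-GNAS-PDE4D2) carrying PKA-repressed fbp1-GFP, incubated 18 h at 30C in EMM with LOPAC compounds at up to 57 uM. GFP gain-of-signal read by laser scanning cytometry; DMSO negative control.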
On the technique in general: Quantitative high-throughput screening tests each substance at several concentrations.

Test [3] can be described thus: qHTS to identify inhibitors of the type 1 interferon - major histocompatibility complex class I in skeletal muscle: primary screen against the NCATS Mechanism Interrogation Plate v5.0 (MIPE) Libary (AID 1347411). Also: nearly all actives have a fitted effect of over 65% in size. To be noted: iHSKM cells + IFN-b, HiBiT-tagged MHC-I luminescence, 24 h; series mostly up to 45.8 µM. The essentials: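 IFN-beta-driven (4 ng/ml) HLA-B-HiBit expression in CRISPR-tagged C25cl48 myoblasts; compounds 11-pt, 1:3, max 46 uM, 24 hr exposure; lytic NanoLuc complementation luminescence.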

A short description of test [4]: qHTS to identify inhibitors of the type 1 interferon - major histocompatibility complex class I in skeletal muscle: primary screen against the NCATS Pharmaceutical Collection (AID 1347407).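 Also: luminescence of HiBiT knocked into endogenous HLA-B as interferon-induced MHC class I level.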 To be noted: human skeletal muscle cells, IFN-b-induced MHC-I HiBiT luminescence, 24 h; series mostly up to 45.9 µM. The essentials:
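Immortalized human myoblasts (C25cl48) with HiBiT knocked into endogenous HLA-B*08:01 were stimulated with 4.0 ng/ml IFN-beta and treated with compounds ([…] top 46 uM) for 24 hrs at 37 C. HiBiT lytic luminescence read.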

The target of test [5] is Protein phosphatase 1D (Homo sapiens) (UniProt O15297). Nature of the test: RapidFire Mass Spectrometry qHTS Assay for Modulators of WT P53-Induced Phosphatase 1 (WIP1) (AID 1347424).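 Also: amount of dephosphorylated VEPPL-S-QETFS peptide product formed by WIP1.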 Also: potency is read from the fitted curve at half-maximal effect. The conditions noted are these: WIP1 dephosphorylation of phosphopeptide, RapidFire MS; series mostly up to 63 µM. In short, it runs like this: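 Mass-spectrometric measurement of dephosphorylated peptide after a 5 min room-temperature reaction of 10 nM WIP1 with 2 uM phosphopeptide, following 1 h compound preincubation in 30 mM MgCl2 buffer.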
Protein phosphatase 1D (Homo sapiens), sequence (O15297 whole entry, looked up): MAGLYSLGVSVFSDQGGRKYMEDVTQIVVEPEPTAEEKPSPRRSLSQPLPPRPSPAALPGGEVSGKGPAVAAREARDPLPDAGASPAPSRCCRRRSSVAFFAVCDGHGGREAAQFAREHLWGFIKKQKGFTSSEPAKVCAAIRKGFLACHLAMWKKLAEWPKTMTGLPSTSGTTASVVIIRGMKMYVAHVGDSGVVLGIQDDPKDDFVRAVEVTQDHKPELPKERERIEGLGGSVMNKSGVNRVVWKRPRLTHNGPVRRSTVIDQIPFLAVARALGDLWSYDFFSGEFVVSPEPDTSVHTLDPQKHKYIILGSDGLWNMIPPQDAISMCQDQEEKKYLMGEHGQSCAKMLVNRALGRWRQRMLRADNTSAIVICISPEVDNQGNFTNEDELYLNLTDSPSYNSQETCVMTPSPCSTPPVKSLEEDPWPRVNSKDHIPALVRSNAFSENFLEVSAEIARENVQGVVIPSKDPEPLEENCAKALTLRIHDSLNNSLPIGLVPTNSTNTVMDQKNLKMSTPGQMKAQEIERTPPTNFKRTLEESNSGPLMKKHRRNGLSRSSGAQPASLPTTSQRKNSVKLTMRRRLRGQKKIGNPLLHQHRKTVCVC

Test [6] has the same target. Nature of the test: Rhodamine-PBP qHTS Assay for Modulators of WT P53-Induced Phosphatase 1 (WIP1) (AID 1347425). The conditions noted are these: recombinant WIP1, Rhodamine-PBP phosphate fluorescence, real-time; series mostly up to 57.5 µM. The essentials:
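The read-out is the change in Rhodamine-PBP fluorescence (f1 - f0, ex 525/em 598 nm) as Pi is released, read each minute for 11 min. Final reaction: 5 nM WIP1, 10 uM phosphopeptide VEPPL-pS-QETFS, 10 uM Rh-PBP, 50 mM Tris-HCl pH 7.5, 30 mM MgCl2. Compound was preincubated with enzyme for 1 hour at room temperature.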

Results on 40 molecules are retold here after PubChem BioAssay (NCATS).

The structures appear in SMILES notation. Results filed as inconclusive are left out. Where a call stands in place of a potency, no number is given. The source made the active and inactive calls. Calls follow the shape of the dose curve; as a rule, active = well fitted curve in the direction sought with a large enough effect; inconclusive = small, poorly fitted or top-dose-only effect, or another doubt; inactive = no such curve, though single readings can be large; an effect the other way counts as inactive or inconclusive.

Turning to `Brc1c(Br)c(Br)c2n[nH]nc2c1Br`, the Potency entry in test [1] was “inactive”. Further, the result in test [2] was inactive.

`Cc1cc(NC(=O)Nc2ccc3c(ccn3C)c2)sn1`: the Potency result in test [1] was “inactive”. Also, the call in test [2] was inactive.

On to `Clc1ccc(N2CCN(Cc3cc4ccccn4n3)CC2)cc1`, for which the Potency result in test [1] is “inactive”. Further, the result in test [2] was inactive.

Turning to `CCNC(=O)[C@H]1O[C@@H](n2cnc3c(N)nc(NCCc4ccc(CCC(=O)O)cc4)nc32)[C@H](O)C1O` (some centres not stated), in test [1], the Potency entry was “inactive”. In test [2], the call was inactive.

`COc1cc(C(O)CO)ccc1OS(=O)(=O)O` (configuration not stated): the Potency result in test [1] was “inactive”. The outcome in test [2] was inactive.

Take `Oc1ccc(C2CNCc3sccc32)cc1O` (configuration not stated): the Potency entry in test [1] was “inactive”. Also, the molecule was classed as inactive in test [2].

On to `O=[N+]([O-])c1ccc(CNc2nc(NCc3cccc(C(F)(F)F)c3)nc3nc[nH]c23)cc1`, for which the Potency entry in test [1] was “inactive”. In test [2], the result was inactive.

As to `NC(=S)c1ccc[n+]([C@@H]2O[C@@H](COP(=O)([O-])OP(=O)(O)OC[C@H]3O[C@@H](n4cnc5c(N)ncnc54)[C@H](OP(=O)(O)O)[C@@H]3O)C(O)C2O)c1` (some centres not stated), the Potency result in test [1] was “inactive”. For the same molecule, in test [2], the call was inactive.

Turning to `c1ccc(-c2ccccn2)nc1`, the Potency entry in test [1] is “inactive”. Further, the molecule was classed as inactive in test [2].

Consider `Cc1ccc(O)c(N=Nc2ccccc2)n1`, for which the Potency result in test [1] was “inactive”. Moreover, the molecule was classed as inactive in test [2].

`O=c1[nH]c2cc([N+](=O)[O-])c([N+](=O)[O-])cc2[nH]c1=O`: the Potency result in test [1] was “inactive”. In addition, the molecule was called inactive in test [2].

Take `Cn1c(=O)c(-c2c(Cl)cccc2Cl)cc2cnc(Nc3ccc(N4CCOCC4)cc3)nc21`: the Potency in test [1] is 0.631 µM (active). Further, the call in test [2] was inactive.

`CC(=O)SCC[N+](C)(C)C`: in test [1], the Potency entry is “inactive”. For the same molecule, in test [2], the molecule was classed as inactive.

Turning to `CCCCCCCCCCCCCCCCCCN(CCCCCCCCCCCCCCCCCC)CCCN(CCO)CCO`, the Potency result in test [1] was “inactive”. Also, the molecule was classed as inactive in test [2].

In the case of `O=C(/C=C/c1ccc(O)c(O)c1)OCCc1ccccc1`, the Potency result in test [1] was “inactive”. Further, the call in test [2] was inactive.

Regarding `Brc1cc2c(cc1[C@H]1Nc3ccccc3[C@H]3C=CC[C@H]31)OCO2`, the Potency result in test [1] is “inactive”. Besides, in test [2], the result was inactive.

Regarding `C=CC(N)CCC(=O)O` (configuration not stated), the Potency entry in test [1] is “inactive”. For the same molecule, in test [2], the result was inactive.

`O=C(CCSCc1ccco1)NNC(=O)N1Cc2ccccc2Oc2ccc(Cl)cc21`: the Potency entry in test [1] was “inactive”. Also, the molecule was classed as inactive in test [2].

In the case of `CCCCCCCC/C=C\CCCCCCCC(=O)NCCO`, the Potency entry in test [1] is “inactive”. Further, in test [2], the molecule was classed as inactive.

In the case of `NC(=O)C1=CN(C2OC(COP(=O)(O)OP(=O)(O)OC[C@H]3O[C@@H](n4cnc5c(N)ncnc54)[C@H](OP(=O)(O)O)[C@@H]3O)C(O)C2O)C=CC1` (some centres not stated), in test [1], the Potency result is “inactive”. Also, the molecule was classed as inactive in test [2].

Take `CCN1/C(=C/C(C)=O)Sc2ccc(OC)cc21`: the Potency result in test [1] and in test [3] was “inactive” in each case. The molecule was classed as inactive in test [2].

As to `Nc1nc(Cl)nc2c1ncn2[C@@H]1O[C@H](COP(=O)(O)OP(=O)(O)OP(=O)(O)O)[C@@H](O)[C@H]1O`, the Potency entry in test [1] is “inactive”. Also, the call in test [2] was inactive.

As for `COc1ccccc1CNCCCCCCNCCCCCCCCNCCCCCCNCc1ccccc1OC`, the Potency result in test [1] was “inactive”. Further, the result in test [2] was inactive.

`O=P(O)(O)C(Cl)(Cl)P(=O)(O)O`: in test [1], the Potency result is “inactive”. Further, the molecule was called inactive in test [2].

As to `CN(C)CCC(c1ccc(Cl)cc1)c1ccccn1` (configuration not stated), the Potency entry in test [1] was “inactive”. Moreover, the outcome in test [2] was inactive.

As to `C[N+]1(C)CCC(OC(=O)C(c2ccccc2)c2ccccc2)CC1`, the Potency entry in test [1] is “inactive”. Moreover, in test [2], the call was inactive.

Consider `O=C(Nc1cccc(C(=O)Nc2ccc(S(=O)(=O)O)c3cc(S(=O)(=O)O)cc(S(=O)(=O)O)c23)c1)Nc1cccc(C(=O)Nc2ccc(S(=O)(=O)O)c3cc(S(=O)(=O)O)cc(S(=O)(=O)O)c23)c1`, for which the Potency result in test [1] was “inactive”. In test [2], the molecule was called inactive.

`O=C1NCc2c1c1c3ccccc3[nH]c1c1[nH]c3ccccc3c21`: the Potency in test [1] is 7.94 µM (active). In addition, in test [2], the outcome was inactive.

Take `C[N+]1(C)C2CC(OC(=O)[C@H](CO)c3ccccc3)CC1C1OC12` (some centres not stated): the Potency result in test [1] is “inactive”. Further, in test [2], the molecule was called inactive.

For the molecule `CC(C)(C)c1ccc(S(=O)(=O)/C=C/C#N)cc1`, the Potency in test [1] was 7.08 µM (active). The call in test [2] was inactive.

Consider `COc1cccc(OC)c1OCCNCC1COc2ccccc2O1` (configuration not stated), for which the Potency entry in test [1] was “inactive”. For the same molecule, the outcome in test [2] was inactive.

Take `COc1cc(SC)ccc1C(=O)N1CCC(Cc2ccccc2)CC1`: the Potency entry in test [1] and in test [3] was “inactive” in each case. For the same molecule, the molecule was classed as inactive in test [2].

As to `Nc1ccc(O)c(C(=O)O)c1`, in test [4], the Potency result is “inactive”. The Potency in test [5] was 17.8 µM (active).

As for `O=C1CN(/N=C/c2ccc([N+](=O)[O-])o2)C(=O)N1`, the Potency result in test [4] and in test [5] was “inactive” throughout. Further, in test [6], the result was inactive.

As for `Nc1ccc(O)c([N+](=O)[O-])c1`, the Potency result in test [4] was “inactive”. Besides, the Potency in test [5] was 35.5 µM (active).

For the molecule `CCCCCCCCCCCCOCCO`, the Potency result in test [4] and in test [5] was “inactive” in each case. Also, the result in test [6] was inactive.

As to `CO[C@@]1(NC(=O)Cc2cccs2)C(=O)N2C(C(=O)O)=C(COC(N)=O)CS[C@@H]21`, the Potency result in test [4] and in test [5] was “inactive” throughout. For the same molecule, the result in test [6] was inactive.

For `COc1cc(NC(C)CCCN)c2ncccc2c1` (configuration not stated), the Potency result in test [4] and in test [5] was “inactive” each time.

Turning to `Cc1ccc2c(n1)Oc1ccc(C(C)C(=O)OCC(=O)N(C)C)cc1C2` (configuration not stated), the Potency result in test [4] and in test [5] was “inactive” each time. Besides, the outcome in test [6] was inactive.

As to `Cc1c(N)c(=O)n(-c2ccccc2)n1C`, the Potency result in test [4] and in test [5] was “inactive” each time. Further, in test [6], the result was inactive.
